{"source": "PubChem BioAssay AID1671192", "about": "(National Center for Advancing Translational Sciences (NCATS), 2021)", "note": "Inconclusive results are not listed. Unmarked numbers belong to inactive results. Calls come from the whole dose curve; as a rule, active = well fitted curve in the direction sought with a large enough effect; inconclusive = small, poorly fitted or top-dose-only effect, or another doubt; inactive = no such curve, though single readings can be large or run the other way."}
{"molecular_target": "Polyunsaturated fatty acid lipoxygenase ALOX15 (Homo sapiens) (UniProt P16050)", "sequence (P16050 whole entry, looked up)": "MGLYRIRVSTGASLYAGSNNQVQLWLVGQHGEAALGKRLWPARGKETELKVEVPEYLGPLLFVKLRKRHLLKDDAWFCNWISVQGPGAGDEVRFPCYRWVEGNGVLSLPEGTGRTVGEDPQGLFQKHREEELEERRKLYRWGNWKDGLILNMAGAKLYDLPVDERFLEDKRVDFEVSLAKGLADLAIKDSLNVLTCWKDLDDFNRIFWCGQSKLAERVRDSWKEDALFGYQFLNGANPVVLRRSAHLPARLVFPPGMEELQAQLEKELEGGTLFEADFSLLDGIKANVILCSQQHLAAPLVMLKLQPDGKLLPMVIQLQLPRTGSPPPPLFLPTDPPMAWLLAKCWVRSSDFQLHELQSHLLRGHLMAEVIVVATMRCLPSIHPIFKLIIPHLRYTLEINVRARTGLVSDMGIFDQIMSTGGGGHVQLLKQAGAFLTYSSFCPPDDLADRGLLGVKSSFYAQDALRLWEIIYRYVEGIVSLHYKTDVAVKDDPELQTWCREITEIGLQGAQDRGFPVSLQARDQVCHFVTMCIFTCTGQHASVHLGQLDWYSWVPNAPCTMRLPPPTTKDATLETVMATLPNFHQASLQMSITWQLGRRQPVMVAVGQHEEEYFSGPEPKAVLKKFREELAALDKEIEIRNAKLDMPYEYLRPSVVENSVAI", "test": "Counterscreen qHTS for inhibitors of human arachidonate 12S-lipoxygenase (ALOX12): ALOX15 Assay; note: 0% is about no effect", "details": "purified ALOX15 enzyme activity; series mostly up to 233 µM; activity change, negative = inhibition: at the top concentration", "excerpt": "Assay Provider: Theodore R. Holman Ph.D.\nUniversity of California, Santa Cruz, California\nHuman lipoxygenase 12hLO is a member of the closely related lipoxygenase family of enzymes which catalyze the site-specific oxidation of arachidonic acid to various hormone precursor molecules and as such is a candidate for drug development in a variety of disease areas, such as cancer and inflammation. Inhibition of 12hLO activity was screened by utilizing arachidonic acid as a substrate. The extent of hydroperoxide product formation was measured by a secondary chromogenic reaction in which xylenol orange (XO, Sigma-Aldrich, cat. number 39,818-7) reacts with the ferric ions produced from the reaction between the hydroperoxide and ferrous ions. The Fe (III)-XO complex is characterized with red-shifted absorbance at 560 nm. A purified preparation of human 12hLO was supplied by Dr. Holman laboratory, University of California, Santa Cruz.\nAn assay against arachidonate 15-lipoxygenase (ALOX15) was developed to assess selective inhibition against ALOX12. Desired compounds would show potent inhibition against ALOX12 and minimal to no inhibition against ALOX15.\nSEQUENCE No. (e.g., 1, 2, 3, etc.); PARAMETER (e.g., Cells, Incubation, Reagent, etc.); VALUE; DESCRIPTION\n1; Enzyme; 3 uL; 40 nM ALOX15 (15hLO-1) enzyme solution dispensed in 1536-well Greiner black, clear bottom plates.\n2; Compound; 23 nL; compounds and controls were added.\n3; Incubate; 15 min; room temperature.\n4; Substrate; 1 uL; 50 uM arachidonic acid (final concentration).\n5; Incubate; 30 min; room temperature.\n6; Reagent; 4 uL; Fe-XO solution was added to each well.\n8; Incubation; 30 min; room temperature\n9; Detector; absorbance; Read 1 at 405 nm absorbance using ViewLux (PerkinElmer) CCD imager.\n10; Detector; absorbance; Read 2 at 573 nm absorbance using ViewLux (PerkinElmer) CCD imager.\nNOTES (numbers refer to sequence above)\n1; 40 nM ALOX15 (final concentration) in buffer solution (25 mM Hepes, 0.01% Triton X-100, pH 7.5) was dispensed in columns 1, 2, 5 - 48. Column 1 is neutral (100% activity). Buffer only was dispensed in columns 3 and 4 as no enzyme negative controls. The plates were covered with metal lids with gas-exchange holes.\n2; Compounds were pin transferred via a Kalypsys Pin Tool (Wako USA) in column 5 - 48. Control compound was transferred in column 2, titration of nordihydroguaiaretic acid (NDGA, Sigma-Aldrich, N5023) with top concentration of 10 mM in DMSO then 1:2 dilution in duplicate. Dilution factor of 23 nL into 4 uL final assay volume.\n3; Covered assay plates were incubated for 15 min at room temperature.\n4; Substrate was added to start the reaction; 50 uM arachidonic acid (Sigma-Aldrich, St. Louis, MO) was dispensed throughout the plate.\n6; Chromogenic detection reagent solution (divalent iron/xylenol orange, Fe-XO) was added to each well: 200 uM xylenol orange, 300 uM ferrous ammonium sulfate prepared freshly in 50 mM sulfuric acid.\n9, 10; Two absorbance readouts were obtained at 405 nm and at 573 nm using a ViewLux high-throughput CCD plate imager (PerkinElmer). The 573 to 405 (Read 2 / Read 1) absorbance ratio was used to compute reaction progress."}
{"smiles": "O=C(Cc1ccc(Cl)cc1)N1Cc2ccccc2CC2(CCCN2CC2CCNC2)C1", "note": "(stereo not given)", "activity change, negative = inhibition": "-1.25% [at 110 µM]"}
{"smiles": "CNC1CCc2ccccc21", "note": "(stereo not given)", "activity change, negative = inhibition": "-19.7%"}
{"smiles": "CCN1CCCCC12Cc1ccccc1CN(C(=O)Cc1ccccc1)C2", "note": "(stereo not given)", "activity change, negative = inhibition": "30.9% [at 110 µM]"}
{"smiles": "CN(C)c1ccc(CN2CCC3(CC2)C(=O)Nc2ccccc23)cc1", "activity change, negative = inhibition": "-21.5% [at 146 µM]"}
{"smiles": "O=[S+]1([O-])NC2(CCN(CC3CCOCC3)C2)COc2ccncc21", "note": "(stereo not given)", "activity change, negative = inhibition": "6.63% [at 110 µM]"}
{"smiles": "CCN1CCCCC12Cc1ccccc1CN(C(=O)Cc1ccc(OC)cc1)C2", "note": "(stereo not given)", "activity change, negative = inhibition": "-13.8% [at 110 µM]"}
{"smiles": "c1ccc(CC2CN3CCCC3CN2)cc1", "note": "(stereo not given)", "activity change, negative = inhibition": "-5.65%"}
{"smiles": "CC(C)C1CN2CCCC2CN1", "note": "(stereo not given)", "activity change, negative = inhibition": "-28.7%"}
{"smiles": "O=C1Nc2ccccc2C12CCN(CC1CCCCC1)CC2", "activity change, negative = inhibition": "-21.5% [at 146 µM]"}
{"smiles": "O=C(O)C1=NOC2CN(Cc3cccc(Br)n3)CC12", "note": "(stereo not given)", "activity change, negative = inhibition": "-9.19% [at 146 µM]"}
{"smiles": "CCCCC1CN2CCCC2CN1", "note": "(stereo not given)", "activity change, negative = inhibition": "-19.4%"}
{"smiles": "c1cnc2nc(C3CCNCC3)[nH]c2c1", "activity change, negative = inhibition": "-13.3%"}
{"smiles": "O=C1NC2(Cc3ccccc31)CN(CC1CC1)C2", "activity change, negative = inhibition": "9.8%"}
{"smiles": "FC(F)(F)CN1C2CCC1CN(c1cncc(Br)c1)C2", "activity change, negative = inhibition": "-17.5% [at 110 µM]"}
{"smiles": "COc1ccc(C(CN)N2CCCC2)cc1", "note": "(stereo not given)", "activity change, negative = inhibition": "1.12%"}
{"smiles": "O=C(O)C1=NOC2CN(Cc3ccccc3)CC12", "note": "(stereo not given)", "activity change, negative = inhibition": "-24.1%"}
{"smiles": "CNC(C)c1ccc(Cl)cc1", "note": "(stereo not given)", "activity change, negative = inhibition": "-14.3%"}
{"smiles": "O=C1Nc2ccccc2CN(Cc2ccncc2)C12CCNCC2", "activity change, negative = inhibition": "-28.4% [at 110 µM]"}
{"smiles": "COc1ccc(CC(=O)N2Cc3ccccc3CC3(CCCCN3C)C2)cc1", "note": "(stereo not given)", "activity change, negative = inhibition": "1.23% [at 110 µM]"}
{"smiles": "CC1CN2CCCCC2CN1", "note": "(stereo not given)", "activity change, negative = inhibition": "-4.4% [at 343 µM]"}
